Measured values reported in paper PMC7862700, “An all-to-all approach to the identification of sequence-specific readers for epigenetic DNA modifications on cytosine”.

Tests used:
Assay in all cases: DAPPL (digital affinity profiling via proximity ligation, sequencing); 10 mM Tris-HCl pH 7.5, 50 mM NaCl, 1 mM DTT, 4% glycerol, room temperature, 30 min; GST-TFs on glutathione beads, 16-mer random dsDNA library, 0.1% formaldehyde crosslink after washing; high values mean tight binding
Settings in all cases: protein: recombinant; tags: N-terminal GST; dsDNA, one strand shown
FLI1 = molecular target: T1, FLI1 (Homo sapiens, UniProt Q01543 1-452)
T1 sequence: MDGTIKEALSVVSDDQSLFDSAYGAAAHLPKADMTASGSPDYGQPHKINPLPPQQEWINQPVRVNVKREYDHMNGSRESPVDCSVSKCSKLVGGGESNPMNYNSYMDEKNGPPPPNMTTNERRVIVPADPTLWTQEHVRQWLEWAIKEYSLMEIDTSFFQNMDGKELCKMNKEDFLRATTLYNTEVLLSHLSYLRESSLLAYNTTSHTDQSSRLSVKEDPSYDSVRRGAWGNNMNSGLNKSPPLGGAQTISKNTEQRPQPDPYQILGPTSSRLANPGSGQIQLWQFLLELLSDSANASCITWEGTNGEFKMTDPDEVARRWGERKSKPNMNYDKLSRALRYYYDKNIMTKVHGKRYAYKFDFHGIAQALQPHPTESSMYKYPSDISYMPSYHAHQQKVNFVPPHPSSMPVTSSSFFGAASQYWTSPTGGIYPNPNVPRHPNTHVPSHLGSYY
Method in brief: (§1)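 Binding signal is each hexamer's read frequency for a factor divided by its frequency in the tag-only sample. The factors were GST-fused human transcription factors from yeast, captured on glutathione beads, DNA-barcoded and pooled with that sample. Pools were incubated with 200 nmole of a random double-stranded 16-mer DNA library in Tris/NaCl/DTT/glycerol buffer at room temperature for 30 min, then washed, crosslinked with 0.1% formaldehyde, proximity-ligated with BsaI/T4 ligase (1 h, 37 °C), PCR-amplified and sequenced on an Illumina NextSeq500.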

ELK1 = molecular target: T2, ELK1 (Homo sapiens, UniProt P19419 1-428)
T2 sequence: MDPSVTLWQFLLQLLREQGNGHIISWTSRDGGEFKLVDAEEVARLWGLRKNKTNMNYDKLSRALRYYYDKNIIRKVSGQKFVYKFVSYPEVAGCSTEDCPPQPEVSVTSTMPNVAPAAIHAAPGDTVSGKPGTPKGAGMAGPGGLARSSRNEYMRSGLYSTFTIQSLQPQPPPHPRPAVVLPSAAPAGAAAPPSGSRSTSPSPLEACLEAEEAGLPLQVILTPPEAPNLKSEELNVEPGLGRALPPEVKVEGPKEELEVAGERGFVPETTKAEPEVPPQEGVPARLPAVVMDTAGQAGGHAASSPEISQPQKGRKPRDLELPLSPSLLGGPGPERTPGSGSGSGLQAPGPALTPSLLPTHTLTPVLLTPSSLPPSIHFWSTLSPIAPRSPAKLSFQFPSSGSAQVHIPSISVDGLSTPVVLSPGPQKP
Method in brief: as §1

GABPA = molecular target: T3, GABPA (Homo sapiens, UniProt Q06546 1-454)
T3 sequence: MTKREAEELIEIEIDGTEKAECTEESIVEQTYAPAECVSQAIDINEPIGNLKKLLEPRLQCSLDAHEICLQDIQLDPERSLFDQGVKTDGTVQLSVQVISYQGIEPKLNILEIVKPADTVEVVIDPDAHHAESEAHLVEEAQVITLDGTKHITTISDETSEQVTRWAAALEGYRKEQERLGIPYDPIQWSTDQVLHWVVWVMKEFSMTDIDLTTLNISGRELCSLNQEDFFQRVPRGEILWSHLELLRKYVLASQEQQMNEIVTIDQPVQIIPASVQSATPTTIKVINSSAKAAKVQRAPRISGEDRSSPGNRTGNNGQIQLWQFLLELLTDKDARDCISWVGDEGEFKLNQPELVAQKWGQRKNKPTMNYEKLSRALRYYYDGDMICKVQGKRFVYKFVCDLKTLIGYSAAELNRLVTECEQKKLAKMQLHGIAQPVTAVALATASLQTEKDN
Method in brief: as §1

ERG = molecular target: T4, ERG (Homo sapiens, UniProt P11308 1-479)
T4 sequence: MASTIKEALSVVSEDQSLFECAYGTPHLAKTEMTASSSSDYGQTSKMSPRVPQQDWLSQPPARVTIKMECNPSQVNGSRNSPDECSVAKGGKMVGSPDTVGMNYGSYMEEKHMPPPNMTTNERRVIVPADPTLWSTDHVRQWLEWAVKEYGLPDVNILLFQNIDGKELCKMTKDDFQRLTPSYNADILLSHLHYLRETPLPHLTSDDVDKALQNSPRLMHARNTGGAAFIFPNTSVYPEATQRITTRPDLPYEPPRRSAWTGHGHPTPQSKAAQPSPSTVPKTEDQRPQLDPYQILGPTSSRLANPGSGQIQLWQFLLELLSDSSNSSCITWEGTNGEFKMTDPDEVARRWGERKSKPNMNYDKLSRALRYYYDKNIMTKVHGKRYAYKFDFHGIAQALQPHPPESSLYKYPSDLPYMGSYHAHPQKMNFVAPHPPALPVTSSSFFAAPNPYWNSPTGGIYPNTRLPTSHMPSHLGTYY
Method in brief: as §1

ELF1 = ELF1 (Homo sapiens, UniProt P32519 1-619)
Chain of ELF1 (P32519 whole entry): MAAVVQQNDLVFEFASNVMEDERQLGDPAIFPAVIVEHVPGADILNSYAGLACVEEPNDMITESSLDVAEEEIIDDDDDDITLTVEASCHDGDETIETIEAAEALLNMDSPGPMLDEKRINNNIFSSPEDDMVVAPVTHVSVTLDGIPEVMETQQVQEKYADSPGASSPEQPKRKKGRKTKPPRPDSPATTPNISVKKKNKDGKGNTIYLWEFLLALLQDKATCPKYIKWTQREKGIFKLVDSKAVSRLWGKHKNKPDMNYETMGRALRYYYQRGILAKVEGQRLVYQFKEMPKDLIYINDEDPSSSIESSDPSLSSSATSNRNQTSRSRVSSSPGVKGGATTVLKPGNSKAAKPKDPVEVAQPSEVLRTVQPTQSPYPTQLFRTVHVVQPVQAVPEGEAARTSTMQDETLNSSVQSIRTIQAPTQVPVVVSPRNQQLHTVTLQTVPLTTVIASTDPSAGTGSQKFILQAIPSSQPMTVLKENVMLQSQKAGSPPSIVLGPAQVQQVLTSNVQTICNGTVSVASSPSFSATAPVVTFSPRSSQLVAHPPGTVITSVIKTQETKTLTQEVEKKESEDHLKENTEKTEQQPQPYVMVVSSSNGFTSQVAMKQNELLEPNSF
Method in brief: as §1

EHF = molecular target: T5, EHF (Homo sapiens, UniProt Q9NZC4 1-300)
T5 sequence: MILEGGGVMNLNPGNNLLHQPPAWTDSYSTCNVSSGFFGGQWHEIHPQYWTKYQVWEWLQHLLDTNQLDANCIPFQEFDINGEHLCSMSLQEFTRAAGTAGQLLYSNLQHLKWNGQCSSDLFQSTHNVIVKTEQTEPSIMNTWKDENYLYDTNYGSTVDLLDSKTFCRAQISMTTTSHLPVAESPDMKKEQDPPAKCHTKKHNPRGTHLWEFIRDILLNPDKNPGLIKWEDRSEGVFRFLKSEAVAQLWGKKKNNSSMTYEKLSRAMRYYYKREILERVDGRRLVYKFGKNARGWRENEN
Method in brief: as §1

SPI1 = SPI1 (Homo sapiens, UniProt P17947 1-270)
Method in brief: as §1

SPIB = SPIB (Homo sapiens, UniProt Q01892 1-262)
Chain of SPIB (Q01892 whole entry): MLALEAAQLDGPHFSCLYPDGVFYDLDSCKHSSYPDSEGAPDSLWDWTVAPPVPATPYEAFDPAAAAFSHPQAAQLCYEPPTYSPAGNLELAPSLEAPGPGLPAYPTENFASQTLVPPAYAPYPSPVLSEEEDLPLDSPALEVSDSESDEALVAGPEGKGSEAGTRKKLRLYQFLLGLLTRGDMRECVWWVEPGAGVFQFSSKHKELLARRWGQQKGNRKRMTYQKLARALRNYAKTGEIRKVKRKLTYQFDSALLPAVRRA
Method in brief: as §1

ELK3 = molecular target: T6, ELK3 (Homo sapiens, UniProt P41970 1-407)
T6 sequence: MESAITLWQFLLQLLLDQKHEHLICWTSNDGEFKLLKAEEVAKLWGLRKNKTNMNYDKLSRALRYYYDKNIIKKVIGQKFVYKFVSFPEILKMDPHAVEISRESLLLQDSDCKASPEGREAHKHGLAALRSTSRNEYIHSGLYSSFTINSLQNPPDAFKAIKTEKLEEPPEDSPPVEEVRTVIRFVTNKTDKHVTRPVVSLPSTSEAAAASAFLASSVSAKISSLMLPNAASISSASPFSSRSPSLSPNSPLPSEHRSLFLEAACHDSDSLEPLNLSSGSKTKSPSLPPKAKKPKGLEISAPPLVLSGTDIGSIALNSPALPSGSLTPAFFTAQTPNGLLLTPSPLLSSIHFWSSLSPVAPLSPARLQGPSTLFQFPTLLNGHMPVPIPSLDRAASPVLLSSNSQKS
Method in brief: as §1

TCAACT
binding signal (FLI1): 1.31 fold enrichment (6-mer frequency, TF over GST control) | binding signal (ELK1): 1.31 fold enrichment (6-mer frequency, TF over GST control) | binding signal (GABPA): 1.34 fold enrichment (6-mer frequency, TF over GST control) | binding signal (ERG): 1.31 fold enrichment (6-mer frequency, TF over GST control) | binding signal (ELF1): 1.31 fold enrichment (6-mer frequency, TF over GST control) | binding signal (EHF): 1.35 fold enrichment (6-mer frequency, TF over GST control) | binding signal (SPI1): 1.36 fold enrichment (6-mer frequency, TF over GST control) | binding signal (SPIB): 1.3 fold enrichment (6-mer frequency, TF over GST control) | binding signal (ELK3): 1.22 fold enrichment (6-mer frequency, TF over GST control)

ATTGGT
binding signal (FLI1): 1.31 fold enrichment (6-mer frequency, TF over GST control) | binding signal (ELK1): 1.34 fold enrichment (6-mer frequency, TF over GST control) | binding signal (GABPA): 1.14 fold enrichment (6-mer frequency, TF over GST control) | binding signal (ERG): 1.19 fold enrichment (6-mer frequency, TF over GST control) | binding signal (ELF1): 1.22 fold enrichment (6-mer frequency, TF over GST control) | binding signal (EHF): 1.28 fold enrichment (6-mer frequency, TF over GST control) | binding signal (SPI1): 1.25 fold enrichment (6-mer frequency, TF over GST control) | binding signal (SPIB): 1.33 fold enrichment (6-mer frequency, TF over GST control) | binding signal (ELK3): 1.33 fold enrichment (6-mer frequency, TF over GST control)

TTTCAC
binding signal (FLI1): 1.39 fold enrichment (6-mer frequency, TF over GST control) | binding signal (ELK1): 1.34 fold enrichment (6-mer frequency, TF over GST control) | binding signal (GABPA): 1.37 fold enrichment (6-mer frequency, TF over GST control) | binding signal (ERG): 1.33 fold enrichment (6-mer frequency, TF over GST control) | binding signal (ELF1): 1.43 fold enrichment (6-mer frequency, TF over GST control) | binding signal (EHF): 1.3 fold enrichment (6-mer frequency, TF over GST control) | binding signal (SPI1): 1.34 fold enrichment (6-mer frequency, TF over GST control) | binding signal (SPIB): 1.27 fold enrichment (6-mer frequency, TF over GST control) | binding signal (ELK3): 1.39 fold enrichment (6-mer frequency, TF over GST control)

CACTTT
binding signal (FLI1): 1.25 fold enrichment (6-mer frequency, TF over GST control) | binding signal (ELK1): 1.33 fold enrichment (6-mer frequency, TF over GST control) | binding signal (GABPA): 1.21 fold enrichment (6-mer frequency, TF over GST control) | binding signal (ERG): 1.26 fold enrichment (6-mer frequency, TF over GST control) | binding signal (ELF1): 1.35 fold enrichment (6-mer frequency, TF over GST control) | binding signal (EHF): 1.36 fold enrichment (6-mer frequency, TF over GST control) | binding signal (SPI1): 1.39 fold enrichment (6-mer frequency, TF over GST control) | binding signal (SPIB): 1.37 fold enrichment (6-mer frequency, TF over GST control) | binding signal (ELK3): 1.29 fold enrichment (6-mer frequency, TF over GST control)

TTACTT
binding signal (FLI1): 1.44 fold enrichment (6-mer frequency, TF over GST control) | binding signal (ELK1): 1.53 fold enrichment (6-mer frequency, TF over GST control) | binding signal (GABPA): 1.44 fold enrichment (6-mer frequency, TF over GST control) | binding signal (ERG): 1.44 fold enrichment (6-mer frequency, TF over GST control) | binding signal (ELF1): 1.53 fold enrichment (6-mer frequency, TF over GST control) | binding signal (EHF): 1.58 fold enrichment (6-mer frequency, TF over GST control) | binding signal (SPI1): 1.59 fold enrichment (6-mer frequency, TF over GST control) | binding signal (SPIB): 1.58 fold enrichment (6-mer frequency, TF over GST control) | binding signal (ELK3): 1.64 fold enrichment (6-mer frequency, TF over GST control)

ATCTAT
binding signal (FLI1): 1.15 fold enrichment (6-mer frequency, TF over GST control) | binding signal (ELK1): 1.14 fold enrichment (6-mer frequency, TF over GST control) | binding signal (GABPA): 1.17 fold enrichment (6-mer frequency, TF over GST control) | binding signal (ERG): 1.09 fold enrichment (6-mer frequency, TF over GST control) | binding signal (ELF1): 1.16 fold enrichment (6-mer frequency, TF over GST control) | binding signal (EHF): 1.12 fold enrichment (6-mer frequency, TF over GST control) | binding signal (SPI1): 1.09 fold enrichment (6-mer frequency, TF over GST control) | binding signal (SPIB): 1.15 fold enrichment (6-mer frequency, TF over GST control) | binding signal (ELK3): 1.13 fold enrichment (6-mer frequency, TF over GST control)

TATCCA
binding signal (FLI1): 1.3 fold enrichment (6-mer frequency, TF over GST control) | binding signal (ELK1): 1.36 fold enrichment (6-mer frequency, TF over GST control) | binding signal (GABPA): 1.3 fold enrichment (6-mer frequency, TF over GST control) | binding signal (ERG): 1.22 fold enrichment (6-mer frequency, TF over GST control) | binding signal (ELF1): 1.29 fold enrichment (6-mer frequency, TF over GST control) | binding signal (EHF): 1.26 fold enrichment (6-mer frequency, TF over GST control) | binding signal (SPI1): 1.27 fold enrichment (6-mer frequency, TF over GST control) | binding signal (SPIB): 1.36 fold enrichment (6-mer frequency, TF over GST control) | binding signal (ELK3): 1.37 fold enrichment (6-mer frequency, TF over GST control)
